# Measurements reported in article PMC5540273 (PLoS ONE, 2017).
# Read-outs that look alike come from different tables or passages of the source.
# Columns and labels:
# [1] = test system: FGFR1; settings: concentration: 1 μM, replicates: in singlicate; n = 1
# [2] = test system: FGFR2; settings: concentration: 1 μM, replicates: in singlicate; n = 1
# [3] = test system: FGFR3; settings: concentration: 1 μM, replicates: in singlicate; n = 1
# [4] = test system: FGFR4; settings: concentration: 1 μM, replicates: in singlicate; n = 1
# [5] = test system: FGR; settings: concentration: 1 μM, replicates: in singlicate; n = 1
# [6] = test system: FLT1; settings: concentration: 1 μM, replicates: in singlicate; n = 1
# [7] = test system: FLT3-autoinhibited; settings: concentration: 1 μM, replicates: in singlicate; n = 1
# [8] = test system: FLT3; settings: concentration: 1 μM, replicates: in singlicate; n = 1
# [9] = test system: FLT4; settings: concentration: 1 μM, replicates: in singlicate; n = 1
# [10] = test system: FRK; settings: concentration: 1 μM, replicates: in singlicate; n = 1
# [11] = test system: FYN; settings: concentration: 1 μM, replicates: in singlicate; n = 1
# [12] = test system: GAK; settings: concentration: 1 μM, replicates: in singlicate; n = 1
# [13] = test system: T1, GCN2(Kin.Dom.2,S808G); settings: concentration: 1 μM, replicates: in singlicate; n = 1
# T1 construct: gene EIF2AK4
# [14] = test system: GRK1; settings: concentration: 1 μM, replicates: in singlicate; n = 1
# [15] = test system: T2, GRK2; settings: concentration: 1 μM, replicates: in singlicate; n = 1
# T2 construct: gene ADRBK1
# [16] = test system: T3, GRK3; settings: concentration: 1 μM, replicates: in singlicate; n = 1
# T3 construct: gene ADRBK2
# [17] = test system: GRK4; settings: concentration: 1 μM, replicates: in singlicate; n = 1
# [18] = test system: GRK7; settings: concentration: 1 μM, replicates: in singlicate; n = 1
# [19] = test system: GSK3A; settings: concentration: 1 μM, replicates: in singlicate; n = 1
# [20] = test system: GSK3B; settings: n = 1
# [21] = concentration: 1 μM, replicates: in singlicate
# 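Note: KINOMEscan kinase panel screen.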
smiles,measurement,setting,value
Cc1occc1-c1ncc(OC[C@@H](N)Cc2c[nH]c3ccccc23)cc1-c1ccc2[nH]nc(C)c2c1.O=C(O)C(F)(F)F [GSK682037],%Inh,[1],6%
same,%Inh,[2],0%
same,%Inh,[3],1%
same,%Inh,[4],0%
same,%Inh,[5],77%
same,%Inh,[6],11%
same,%Inh,[7],0%
same,%Inh,[8],0%
same,%Inh,[9],3%
same,%Inh,[10],57%
same,%Inh,[11],86%
same,%Inh,[12],82%
same,%Inh,[13],0%
same,%Inh,[14],3%
same,%Inh,[15],0%
same,%Inh,[16],0%
same,%Inh,[17],62%
same,%Inh,[18],43%
same,%Inh,[19],64%
same,%Inh,[20]; [21],55%
CCCCc1nn2ncccc2c1-c1ccnc(Nc2ccc(N3CCN(C)CC3)cc2)n1 [GW684941],%Inh,[1],97.9%
same,%Inh,[2],96.9%
same,%Inh,[3],89%
same,%Inh,[4],68%
same,%Inh,[5],91.9%
same,%Inh,[6],98%
same,%Inh,[7],93.3%
same,%Inh,[8],99.5%
same,%Inh,[9],95.6%
same,%Inh,[10],95%
same,%Inh,[11],58%
same,%Inh,[12],91.7%
same,%Inh,[13],93%
same,%Inh,[14],0%
same,%Inh,[15],0%
same,%Inh,[16],62%
same,%Inh,[17],16%
same,%Inh,[18],0%
same,%Inh,[19],7%
same,%Inh,[20]; [21],5%
NCCCC(NC(=O)c1cc(Br)c(-c2ccnc3[nH]ccc23)s1)c1ccccc1.O=C(O)C(F)(F)F.O=C(O)C(F)(F)F (centres unmarked) [GSK1287544],%Inh,[1],52%
same,%Inh,[2],16%
same,%Inh,[3],30%
same,%Inh,[4],18%
same,%Inh,[5],24%
same,%Inh,[6],60%
same,%Inh,[7],6%
same,%Inh,[8],83%
same,%Inh,[9],38%
same,%Inh,[10],2%
same,%Inh,[11],2%
same,%Inh,[12],23%
same,%Inh,[13],7%
same,%Inh,[14],68%
same,%Inh,[15],75%
same,%Inh,[16],85%
same,%Inh,[17],57%
same,%Inh,[18],83%
same,%Inh,[19],0%
same,%Inh,[20]; [21],15%
COC(=O)Nc1nc2ccc(Oc3ccc(NC(=O)Nc4cc(C(F)(F)F)ccc4F)cc3)cc2n1C.Cl [GW692089],%Inh,[1],2%
same,%Inh,[2],0%
same,%Inh,[3],7%
same,%Inh,[4],0%
same,%Inh,[5],28%
same,%Inh,[6],89%
same,%Inh,[7],3%
same,%Inh,[8],99%
same,%Inh,[9],87%
same,%Inh,[10],69%
same,%Inh,[11],0%
same,%Inh,[12],0%
same,%Inh,[13],0%
same,%Inh,[14],0%
same,%Inh,[15],0%
same,%Inh,[16],49%
same,%Inh,[17],6%
same,%Inh,[18],0%
same,%Inh,[19],9%
same,%Inh,[20]; [21],0%
O=C(Nc1ccccc1F)NC1CCN(c2ccnc(Nc3ccc(F)cc3)n2)CC1 [GSK1379800],%Inh,[1],0%
same,%Inh,[2],0%
same,%Inh,[3],0%
same,%Inh,[4],2%
same,%Inh,[5],18%
same,%Inh,[6],29%
same,%Inh,[7],0%
same,%Inh,[8],0%
same,%Inh,[9],0%
same,%Inh,[10],0%
same,%Inh,[11],8%
same,%Inh,[12],0%
same,%Inh,[13],0%
same,%Inh,[14],0%
same,%Inh,[15],0%
same,%Inh,[16],0%
same,%Inh,[17],0%
same,%Inh,[18],0%
same,%Inh,[19],5%
same,%Inh,[20]; [21],12%
O=C(Nc1n[nH]c2nc(-c3ccc(O)cc3)ccc12)C1CC1 [SB-710363],%Inh,[1],0%
same,%Inh,[2],0%
same,%Inh,[3],0%
same,%Inh,[4],0%
same,%Inh,[5],11%
same,%Inh,[6],16%
same,%Inh,[7],18%
same,%Inh,[8],82%
same,%Inh,[9],0%
same,%Inh,[10],0%
same,%Inh,[11],0%
same,%Inh,[12],8%
same,%Inh,[13],0%
same,%Inh,[14],34%
same,%Inh,[15],0%
same,%Inh,[16],16%
same,%Inh,[17],20%
same,%Inh,[18],13%
same,%Inh,[19],98.8%
same,%Inh,[20]; 1 µM,95.6%
CCS(=O)(=O)c1ccc(OC)c(Nc2nccc(-c3c(-c4cccc(NC(=O)c5c(F)cccc5F)c4)nn4ncccc34)n2)c1 [GSK326180],%Inh,[1],0%
same,%Inh,[2],0%
same,%Inh,[3],16%
same,%Inh,[4],16%
same,%Inh,[5],64%
same,%Inh,[6],90%
same,%Inh,[7],0%
same,%Inh,[8],0%
same,%Inh,[9],29%
same,%Inh,[10],61%
same,%Inh,[11],53%
same,%Inh,[12],0%
same,%Inh,[13],8%
same,%Inh,[14],0%
same,%Inh,[15],0%
same,%Inh,[16],17%
same,%Inh,[17],0%
same,%Inh,[18],0%
same,%Inh,[19],12%
same,%Inh,[20]; [21],2%
CN(C)S(=O)(=O)c1cc(-c2ccc3nccc(-c4cccc(S(N)(=O)=O)c4)c3c2)cnc1N [GSK1669921],%Inh,[1],0%
same,%Inh,[2],22%
same,%Inh,[3],26%
same,%Inh,[4],13%
same,%Inh,[5],22%
same,%Inh,[6],25%
same,%Inh,[7],19%
same,%Inh,[8],1%
same,%Inh,[9],1%
same,%Inh,[10],7%
same,%Inh,[11],28%
same,%Inh,[12],28%
same,%Inh,[13],0%
same,%Inh,[14],5%
same,%Inh,[15],0%
same,%Inh,[16],0%
same,%Inh,[17],12%
same,%Inh,[18],8%
same,%Inh,[19],0%
same,%Inh,[20]; [21],3%
Fc1ccc(-c2ncn(C3CCNCC3)c2-c2ccnc(Oc3ccc(-c4ccccc4)cc3)n2)cc1 [SB-245391],%Inh,[1],19%
same,%Inh,[2],0%
same,%Inh,[3],0%
same,%Inh,[4],59%
same,%Inh,[5],17%
same,%Inh,[6],13%
same,%Inh,[7],1%
same,%Inh,[8],14%
same,%Inh,[9],5%
same,%Inh,[10],31%
same,%Inh,[11],20%
same,%Inh,[12],22%
same,%Inh,[13],18%
same,%Inh,[14],19%
same,%Inh,[15],12%
same,%Inh,[16],22%
same,%Inh,[17],0%
same,%Inh,[18],32%
same,%Inh,[19],0%
same,%Inh,[20]; [21],27%
COc1cccc(-c2ccc3c(NC(=O)C4CC4)n[nH]c3n2)c1 [SB-710903],%Inh,[1],0%
same,%Inh,[2],0%
same,%Inh,[3],0%
same,%Inh,[4],9%
same,%Inh,[5],26%
same,%Inh,[6],8%
same,%Inh,[7],0%
same,%Inh,[8],0%
same,%Inh,[9],1%
same,%Inh,[10],0%
same,%Inh,[11],0%
same,%Inh,[12],3%
same,%Inh,[13],1%
same,%Inh,[14],5%
same,%Inh,[15],0%
same,%Inh,[16],75%
same,%Inh,[17],0%
same,%Inh,[18],0%
same,%Inh,[19],88%
same,%Inh,[20]; 1 µM,43%
